Data on 43 targets can be found in the supplement of paper PMC11001985.

A number with no mark means an inactive call.

Compound in the assay: C#CCNC(=O)CCSSCCC(=O)NCCc1ccc(C=O)c(C=O)c1
Kind of assay: lysine labeling ratio R10:1 (500 µM / 50 µM probe), SILAC-ABPP in living cells; higher = lower intrinsic lysine reactivity toward the probe, active = 2 or less. As to conditions: HeLa; probe concentrations 500 vs 50 µM. In outline: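 SILAC light and heavy living HeLa cells in PBS at room temperature were labelled with 50 µM or 500 µM of an alkyne-tagged, disulfide-linked lysine probe, with forward and reverse label swaps. Mixed lysates were clicked to biotin-azide, trypsin-digested, captured on neutravidin, DTT-released, alkylated and analysed by LC-MS/MS on a TIMS-TOF Pro. R is the filtered median high-probe/low-probe MS1 peptide ratio per lysine, then the median across forward and reverse replicates. Ratios are capped at 20.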

Sequence of UniProt P35579 (P35579 whole entry): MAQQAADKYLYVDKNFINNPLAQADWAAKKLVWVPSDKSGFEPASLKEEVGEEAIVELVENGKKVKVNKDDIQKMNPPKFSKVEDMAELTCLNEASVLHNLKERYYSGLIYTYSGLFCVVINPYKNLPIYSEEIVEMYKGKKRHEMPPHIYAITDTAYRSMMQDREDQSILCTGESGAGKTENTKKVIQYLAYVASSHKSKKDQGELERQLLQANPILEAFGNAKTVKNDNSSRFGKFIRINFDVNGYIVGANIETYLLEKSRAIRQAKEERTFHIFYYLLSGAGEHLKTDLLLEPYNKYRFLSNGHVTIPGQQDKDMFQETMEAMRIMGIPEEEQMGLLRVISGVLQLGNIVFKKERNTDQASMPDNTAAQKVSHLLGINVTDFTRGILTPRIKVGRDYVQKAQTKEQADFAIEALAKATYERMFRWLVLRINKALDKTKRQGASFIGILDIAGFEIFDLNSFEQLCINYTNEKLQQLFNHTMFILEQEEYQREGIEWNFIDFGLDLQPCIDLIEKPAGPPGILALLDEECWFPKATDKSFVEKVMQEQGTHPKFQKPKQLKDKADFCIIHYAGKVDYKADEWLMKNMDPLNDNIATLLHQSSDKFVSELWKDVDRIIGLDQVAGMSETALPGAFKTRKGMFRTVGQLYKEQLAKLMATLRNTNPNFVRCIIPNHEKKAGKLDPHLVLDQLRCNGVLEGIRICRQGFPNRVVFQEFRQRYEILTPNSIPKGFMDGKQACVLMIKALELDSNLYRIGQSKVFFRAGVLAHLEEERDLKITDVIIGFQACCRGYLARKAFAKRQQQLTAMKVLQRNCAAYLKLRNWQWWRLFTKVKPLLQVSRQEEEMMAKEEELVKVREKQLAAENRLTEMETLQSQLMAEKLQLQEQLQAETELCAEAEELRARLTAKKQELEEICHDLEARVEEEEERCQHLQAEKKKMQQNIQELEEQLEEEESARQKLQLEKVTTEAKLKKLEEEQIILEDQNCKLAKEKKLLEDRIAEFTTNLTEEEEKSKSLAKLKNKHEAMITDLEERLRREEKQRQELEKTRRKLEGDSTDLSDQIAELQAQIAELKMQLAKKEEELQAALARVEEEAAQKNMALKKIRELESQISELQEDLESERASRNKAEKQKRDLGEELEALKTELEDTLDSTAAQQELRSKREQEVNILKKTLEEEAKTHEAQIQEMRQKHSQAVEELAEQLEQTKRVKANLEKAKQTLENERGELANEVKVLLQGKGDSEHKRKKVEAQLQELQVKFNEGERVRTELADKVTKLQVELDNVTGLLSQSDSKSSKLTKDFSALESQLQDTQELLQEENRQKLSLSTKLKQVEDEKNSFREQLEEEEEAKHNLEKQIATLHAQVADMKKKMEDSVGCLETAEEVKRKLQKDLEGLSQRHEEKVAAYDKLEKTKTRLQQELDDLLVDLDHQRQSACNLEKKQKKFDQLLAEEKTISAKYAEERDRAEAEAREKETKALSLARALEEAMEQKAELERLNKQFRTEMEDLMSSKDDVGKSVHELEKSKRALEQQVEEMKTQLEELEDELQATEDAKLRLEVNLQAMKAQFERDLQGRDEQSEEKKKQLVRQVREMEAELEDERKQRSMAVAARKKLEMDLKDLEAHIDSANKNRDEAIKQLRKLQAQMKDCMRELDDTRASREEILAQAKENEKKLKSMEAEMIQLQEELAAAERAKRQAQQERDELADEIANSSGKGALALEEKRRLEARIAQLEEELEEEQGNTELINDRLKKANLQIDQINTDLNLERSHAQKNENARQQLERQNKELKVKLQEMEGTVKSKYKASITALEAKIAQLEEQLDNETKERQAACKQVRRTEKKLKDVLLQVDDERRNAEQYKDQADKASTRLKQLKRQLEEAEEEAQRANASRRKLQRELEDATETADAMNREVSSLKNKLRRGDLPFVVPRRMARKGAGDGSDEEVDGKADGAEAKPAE
Sequence of UniProt P42892 (P42892 whole entry): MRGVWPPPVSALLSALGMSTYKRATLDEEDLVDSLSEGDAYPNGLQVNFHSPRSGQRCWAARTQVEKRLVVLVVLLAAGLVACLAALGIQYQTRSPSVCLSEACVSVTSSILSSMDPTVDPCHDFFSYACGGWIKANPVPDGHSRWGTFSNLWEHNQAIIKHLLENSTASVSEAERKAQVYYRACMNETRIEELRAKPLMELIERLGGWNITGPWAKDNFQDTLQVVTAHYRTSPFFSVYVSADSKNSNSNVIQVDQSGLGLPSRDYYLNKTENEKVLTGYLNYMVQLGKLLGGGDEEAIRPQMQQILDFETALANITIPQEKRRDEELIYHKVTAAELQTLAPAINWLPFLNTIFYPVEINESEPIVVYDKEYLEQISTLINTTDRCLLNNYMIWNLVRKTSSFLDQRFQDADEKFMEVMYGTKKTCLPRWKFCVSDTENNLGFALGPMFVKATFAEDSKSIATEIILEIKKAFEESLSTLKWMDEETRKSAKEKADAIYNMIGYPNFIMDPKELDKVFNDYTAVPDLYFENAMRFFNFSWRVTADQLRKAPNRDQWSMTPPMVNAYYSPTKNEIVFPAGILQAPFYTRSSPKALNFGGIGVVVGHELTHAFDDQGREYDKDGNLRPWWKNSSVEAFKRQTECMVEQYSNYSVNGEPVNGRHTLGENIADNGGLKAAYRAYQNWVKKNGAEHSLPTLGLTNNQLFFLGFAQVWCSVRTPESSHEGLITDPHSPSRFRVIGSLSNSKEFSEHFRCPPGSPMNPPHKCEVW
Sequence of UniProt O43854 (O43854 whole entry): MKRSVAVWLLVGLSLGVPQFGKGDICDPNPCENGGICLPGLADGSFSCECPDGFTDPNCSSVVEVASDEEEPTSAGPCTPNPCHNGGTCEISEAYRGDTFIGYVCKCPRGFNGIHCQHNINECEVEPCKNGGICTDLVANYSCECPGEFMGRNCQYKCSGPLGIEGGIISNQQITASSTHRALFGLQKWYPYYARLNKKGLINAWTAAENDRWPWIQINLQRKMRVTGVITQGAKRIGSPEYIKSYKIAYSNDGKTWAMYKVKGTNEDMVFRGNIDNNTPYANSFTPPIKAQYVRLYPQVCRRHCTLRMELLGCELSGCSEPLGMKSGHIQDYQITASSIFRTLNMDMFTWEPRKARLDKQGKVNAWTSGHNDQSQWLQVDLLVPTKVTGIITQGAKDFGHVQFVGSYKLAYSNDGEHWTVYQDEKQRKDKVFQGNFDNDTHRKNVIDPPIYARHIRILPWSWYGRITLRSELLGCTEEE
Sequence of UniProt P54136 (P54136 whole entry): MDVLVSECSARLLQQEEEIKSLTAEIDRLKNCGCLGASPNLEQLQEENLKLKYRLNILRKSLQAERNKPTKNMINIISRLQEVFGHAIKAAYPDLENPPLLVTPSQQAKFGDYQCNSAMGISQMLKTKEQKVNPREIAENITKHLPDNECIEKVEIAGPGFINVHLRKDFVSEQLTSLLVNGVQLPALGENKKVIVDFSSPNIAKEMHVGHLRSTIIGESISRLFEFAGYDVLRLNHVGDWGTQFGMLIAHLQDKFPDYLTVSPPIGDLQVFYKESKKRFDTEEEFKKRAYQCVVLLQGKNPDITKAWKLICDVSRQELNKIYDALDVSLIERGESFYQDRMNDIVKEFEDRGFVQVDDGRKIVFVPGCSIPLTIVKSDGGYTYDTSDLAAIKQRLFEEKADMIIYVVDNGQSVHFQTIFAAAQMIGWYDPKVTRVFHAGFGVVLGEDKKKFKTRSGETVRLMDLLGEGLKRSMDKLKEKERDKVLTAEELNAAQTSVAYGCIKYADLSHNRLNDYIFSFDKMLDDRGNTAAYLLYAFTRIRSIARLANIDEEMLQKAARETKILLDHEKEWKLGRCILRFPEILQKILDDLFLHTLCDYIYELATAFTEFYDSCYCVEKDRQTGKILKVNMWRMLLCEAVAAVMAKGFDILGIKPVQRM
Sequence of UniProt Q13501 (Q13501 whole entry): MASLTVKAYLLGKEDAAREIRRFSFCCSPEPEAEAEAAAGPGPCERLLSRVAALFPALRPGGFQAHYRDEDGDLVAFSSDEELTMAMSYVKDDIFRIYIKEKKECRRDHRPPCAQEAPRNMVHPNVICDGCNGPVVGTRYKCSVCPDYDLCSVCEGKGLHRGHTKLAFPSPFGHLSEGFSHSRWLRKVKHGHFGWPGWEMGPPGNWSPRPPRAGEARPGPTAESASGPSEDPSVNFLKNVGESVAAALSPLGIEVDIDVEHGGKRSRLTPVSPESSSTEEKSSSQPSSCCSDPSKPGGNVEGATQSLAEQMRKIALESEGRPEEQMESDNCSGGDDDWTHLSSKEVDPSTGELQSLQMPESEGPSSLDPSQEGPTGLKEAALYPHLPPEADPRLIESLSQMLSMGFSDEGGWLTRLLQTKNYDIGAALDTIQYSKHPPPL
Sequence of UniProt P11142 (P11142 whole entry, looked up): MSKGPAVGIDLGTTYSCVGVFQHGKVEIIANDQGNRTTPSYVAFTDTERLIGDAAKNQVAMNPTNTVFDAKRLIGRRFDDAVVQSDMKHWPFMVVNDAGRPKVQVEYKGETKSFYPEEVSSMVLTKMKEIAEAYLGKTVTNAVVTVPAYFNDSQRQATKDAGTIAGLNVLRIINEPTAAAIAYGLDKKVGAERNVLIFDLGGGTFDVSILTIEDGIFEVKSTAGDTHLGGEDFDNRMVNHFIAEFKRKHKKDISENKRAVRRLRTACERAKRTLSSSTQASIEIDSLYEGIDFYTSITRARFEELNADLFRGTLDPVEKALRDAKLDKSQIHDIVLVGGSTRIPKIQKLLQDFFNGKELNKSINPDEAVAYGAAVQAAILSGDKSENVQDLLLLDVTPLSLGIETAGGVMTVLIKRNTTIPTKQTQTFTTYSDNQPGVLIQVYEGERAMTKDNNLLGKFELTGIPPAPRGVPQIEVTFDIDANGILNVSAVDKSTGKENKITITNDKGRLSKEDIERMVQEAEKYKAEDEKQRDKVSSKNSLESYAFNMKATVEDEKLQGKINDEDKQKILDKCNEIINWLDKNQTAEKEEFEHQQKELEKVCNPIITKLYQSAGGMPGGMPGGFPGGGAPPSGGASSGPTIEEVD

With “HSPA8 (lysine site: K319) (UniProt P11142)”, the “lysine labeling ratio R10:1” value was 4.74. Take “TMEM30A (lysine site: K279) (UniProt Q9NV96)”: the “lysine labeling ratio R10:1” value is 1.73 (active). For the target “MAP4 (lysine site: K933) (UniProt P27816)”, the “lysine labeling ratio R10:1” value is 1.9 (active). As for “NRP1 (lysine site: K231) (UniProt O14786)”, the figure is 5.85; as for “RPSA (lysine site: K89) (UniProt P08865)”, 4.12; as for “RALA (lysine site: K159) (UniProt P11233)”, 0.885 (active). As to “DCTN2 (lysine site: K175) (UniProt Q13561)”, the “lysine labeling ratio R10:1” value was 2.59.

Take “RARS (lysine site: K60) (UniProt P54136)”: the “lysine labeling ratio R10:1” value is 3.02.

With “HSPA9 (lysine site: K567) (UniProt P38646)”, the “lysine labeling ratio R10:1” value is 2.96. For “IL17RA (lysine site: K274) (UniProt Q96F46)”, the “lysine labeling ratio R10:1” value was 0.998 (active). Consider “SLC4A7 (lysine site: K890) (UniProt Q9Y6M7)”, for which the “lysine labeling ratio R10:1” value is 4.29. Regarding “LAMC1 (lysine site: K1258) (UniProt P11047)”, the “lysine labeling ratio R10:1” value was 1.54 (active).

As to UniProt Q9Y653 (lysine site: K215), the “lysine labeling ratio R10:1” value is 4.06. As for “COL5A1 (lysine site: K57) (UniProt P20908)”, the figure is 1.11 (active). In the case of “RPL22 (lysine site: K80) (UniProt P35268)”, the “lysine labeling ratio R10:1” value was 2.72.

Turning to “CKAP4 (lysine site: K301) (UniProt Q07065)”, the “lysine labeling ratio R10:1” value is 2.85. “SQSTM1 (lysine site: K13) (UniProt Q13501)”: the “lysine labeling ratio R10:1” value was 7.96. With “ECE1 (lysine site: K177) (UniProt P42892)” the figure was 7.91; with “METTL7A (lysine site: K210) (UniProt Q9H8H3)”, 1.36 (active); with “CALD1 (lysine site: K534) (UniProt Q05682)”, 0.785 (active). In the case of “SLC25A5 (lysine site: K245) (UniProt P05141)”, the “lysine labeling ratio R10:1” value was 2.26.

As for UniProt P62805 (lysine site: K17), the “lysine labeling ratio R10:1” value was 2.71. As to UniProt P62244 (lysine site: K32), the “lysine labeling ratio R10:1” value is 4.35. As for “EDIL3 (lysine site: K235) (UniProt O43854)”, the figure is 7.28. For the target UniProt Q16363 (lysine site: K682), the “lysine labeling ratio R10:1” value is 1.54 (active). For “MYH9 (lysine site: K1631) (UniProt P35579)”, the “lysine labeling ratio R10:1” value was 1.9 (active). With “ATP6V0A1 (lysine site: K70) (UniProt Q93050)” the figure was 0.55 (active).

In the case of “EPHA2 (lysine site: K475) (UniProt P29317)”, the “lysine labeling ratio R10:1” value is 2.38. With “EBP (lysine site: K106) (UniProt Q15125)” the figure was 4.19; with “TFRC (lysine site: K128) (UniProt P02786)”, 6.74; with “HSP90B1 (lysine site: K97) (UniProt P14625)”, 5.42. Turning to “LAMB1 (lysine site: K1579) (UniProt P07942)”, the “lysine labeling ratio R10:1” value was 2.82. With FBL (lysine site: K84) (UniProt P22087) the figure was 3.62. With “PNN (lysine site: K157) (UniProt Q9H307)” the figure was 1.95 (active); with F2 (lysine site: K599) (UniProt P00734), 6.29; with “CD109 (lysine site: K952) (UniProt Q6YHK3)”, 0.643 (active). Regarding UniProt P62829 (lysine site: K74), the “lysine labeling ratio R10:1” value was 3.78.

Take “SERPINH1 (lysine site: K217) (UniProt P50454)”: the “lysine labeling ratio R10:1” value was 1.17 (active). Regarding “CD151 (lysine site: K132) (UniProt P48509)”, the “lysine labeling ratio R10:1” value was 2.31. For “THRAP3 (lysine site: K711) (UniProt Q9Y2W1)”, the “lysine labeling ratio R10:1” value is 1.73 (active). As to “FAS (lysine site: K126) (UniProt P25445)”, the “lysine labeling ratio R10:1” value was 2.16. On to “FAT1 (lysine site: K1542) (UniProt Q14517)”, for which the “lysine labeling ratio R10:1” value is 2.78. Regarding “WDR1 (lysine site: K81) (UniProt O75083)”, the “lysine labeling ratio R10:1” value is 0.967 (active).
